Measurements reported in PubChem BioAssay AID1159580 (chemical genetic matrix, 2015).
Among all 5,500 compounds or so, about 2,000 (36%) were called active. Inconclusive results (about 18%) are left out. Rule as the data show it: active = normalized growth mostly below about 0.91 (no sharp cut-off); inconclusive = no clear call, values can overlap the other calls; inactive = mostly above about 0.92. This is one part of the list.

Test: chemical genetic growth profiling, strain panel (AID 1159580);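 also: tested at 20 µM; growth read once vehicle control cultures reached saturation at 30 °C; 1 = growth at the plate median or of vehicle wells; lower values mean less growth of the strain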
Conditions: growth OD

Measured: normalized growth

CC(=O)[C@H]1CCC2C3CCC4=CC(=O)CC[C@]4(C)C3CC[C@@]21C (some centres not stated)
inactive: S. cerevisiae deletion strains, locus YJR075W, strain HOC1, hits give low values 0.949 | S. cerevisiae deletion strains, locus YKL009W, strain mrt4, hits give low values 0.914 | S. cerevisiae deletion strains, locus YKL068W, hits give low values 0.947 | S. cerevisiae deletion strains, locus YKL160W, strain elf1, hits give low values 0.913 | S. cerevisiae deletion strains, locus YKL190W, strain CNB1, hits give low values 0.978 | S. cerevisiae deletion strains, locus YKR026C, strain gcn3, hits give low values 0.981 | S. cerevisiae deletion strains, locus YKR091W, strain srl3, hits give low values 0.977 | S. cerevisiae deletion strains, locus YLL001W, strain dnm1, hits give low values 0.989 | S. cerevisiae deletion strains, locus YLL026W, hits give low values 0.978 | S. cerevisiae deletion strains, locus YLL041C, strain sdh2, hits give low values 0.977 | S. cerevisiae deletion strains, locus YLR027C, strain aat2, hits give low values 0.95 | S. cerevisiae deletion strains, locus YLR058C, strain SHM2, hits give low values 0.974 | S. cerevisiae deletion strains, locus YLR102C, strain apc9, hits give low values 0.942 | S. cerevisiae deletion strains, locus YLR113W, strain HOG1, hits give low values 0.958 | S. cerevisiae deletion strains, locus YLR221C, strain rsa3, hits give low values 0.955 | S. cerevisiae deletion strains, locus YLR258W, strain gsy2, hits give low values 0.962 | S. cerevisiae deletion strains, locus YLR330W, strain CHS5, hits give low values 0.978 | S. cerevisiae deletion strains, locus YLR342W, strain FKS1 (second series), hits give low values 0.814 | S. cerevisiae deletion strains, locus YLR342W, strain FKS1, hits give low values 0.94 | S. cerevisiae deletion strains, locus YLR357W, strain rsc2, hits give low values 1.05 | S. cerevisiae deletion strains, locus YLR370C, strain arc18, hits give low values 0.957 | S. cerevisiae deletion strains, locus YLR384C, strain iki3, hits give low values 0.968 | S. cerevisiae deletion strains, locus YML016C, strain PPZ1, hits give low values 0.963 | S. cerevisiae deletion strains, locus YML120C, strain ndi1, hits give low values 0.966 | S. cerevisiae deletion strains, locus YML124C, strain tub3, hits give low values 0.942 | S. cerevisiae deletion strains, locus YMR058W, strain fet3, hits give low values 0.923 | S. cerevisiae deletion strains, locus YMR125W, strain sto1, hits give low values 0.942 | S. cerevisiae deletion strains, locus YMR129W, hits give low values 0.976 | S. cerevisiae deletion strains, locus YMR231W, strain pep5, hits give low values 0.96 | S. cerevisiae deletion strains, locus YMR263W, strain SAP30, hits give low values 0.973 | S. cerevisiae deletion strains, locus YMR307W, strain GAS1, hits give low values 0.78 | S. cerevisiae deletion strains, locus YNL067W, strain RPL9B, hits give low values 0.952 | S. cerevisiae deletion strains, locus YNL128W, strain TEP1, hits give low values 0.99 | S. cerevisiae deletion strains, locus YNL153C, strain GIM3, hits give low values 0.967 | S. cerevisiae deletion strains, locus YNL183C, strain NPR1, hits give low values 0.933 | S. cerevisiae deletion strains, locus YNL209W, strain ssb2, hits give low values 0.991 | S. cerevisiae deletion strains, locus YNL233W, strain BNI4, hits give low values 0.947 | S. cerevisiae deletion strains, locus YNL248C, strain rpa49, hits give low values 0.94 | S. cerevisiae deletion strains, locus YNL250W, strain rad50, hits give low values 0.917 | S. cerevisiae deletion strains, locus YNL322C, strain KRE1 (second series), hits give low values 1 | S. cerevisiae deletion strains, locus YNL322C, strain KRE1, hits give low values 0.989 | S. cerevisiae deletion strains, locus YNR049C, strain mso1, hits give low values 0.975 | S. cerevisiae deletion strains, locus YOL006C, strain TOP1, hits give low values 0.652 | S. cerevisiae deletion strains, locus YOL012C, strain htz1 0.798 | S. cerevisiae deletion strains, locus YOR001W, strain rrp6, hits give low values 0.934 | S. cerevisiae deletion strains, locus YOR061W, strain CKA2, hits give low values 0.964 | S. cerevisiae deletion strains, locus YOR069W, strain VPS5, hits give low values 0.978 | S. cerevisiae deletion strains, locus YOR070C, strain gyp1, hits give low values 0.955 | S. cerevisiae deletion strains, locus YOR080W, strain dia2, hits give low values 0.993 | S. cerevisiae deletion strains, locus YOR083W, strain WHI5, hits give low values 0.941 | S. cerevisiae deletion strains, locus YOR106W, strain vam3, hits give low values 0.95 | S. cerevisiae deletion strains, locus YOR136W, strain idh2, hits give low values 0.943 | S. cerevisiae deletion strains, locus YOR231W, strain MKK1, hits give low values 0.937 | S. cerevisiae deletion strains, locus YOR265W, strain rbl2, hits give low values 0.967 | S. cerevisiae deletion strains, locus YOR290C, strain snf2, hits give low values 0.926 | S. cerevisiae deletion strains, locus YPL055C, strain LGE1, hits give low values 0.929 | S. cerevisiae deletion strains, locus YPL106C, strain sse1, hits give low values 1.05 | S. cerevisiae deletion strains, locus YPL240C, strain hsp82, hits give low values 0.964 | S. cerevisiae deletion strains, locus YPL241C, strain CIN2, hits give low values 0.977 | S. cerevisiae deletion strains, locus YPL256C, strain CLN2, hits give low values 0.981 | S. cerevisiae deletion strains, locus YPR141C, strain kar3, hits give low values 0.937 | S. cerevisiae deletion strains, locus YPR167C, strain met16, hits give low values 0.945 | S. cerevisiae strains, strain wild type, hits give low values 0.974
active: S. cerevisiae deletion strains, locus YKL085W, strain MDH1 (second series), hits give low values 0.929 | S. cerevisiae deletion strains, locus YKL085W, strain MDH1, hits give low values 0.929 | S. cerevisiae deletion strains, locus YKR001C, strain vps1, hits give low values 0.704 | S. cerevisiae deletion strains, locus YLR039C, strain RIC1, hits give low values 0.447 | S. cerevisiae deletion strains, locus YLR262C, strain YPT6 (second series), hits give low values 0.475 | S. cerevisiae deletion strains, locus YLR262C, strain YPT6, hits give low values 0.494 | S. cerevisiae deletion strains, locus YLR268W, strain sec22, hits give low values 0.718 | S. cerevisiae deletion strains, locus YLR320W, strain mms22, hits give low values 0.615 | S. cerevisiae deletion strains, locus YLR371W, strain rom2, hits give low values 0.904 | S. cerevisiae deletion strains, locus YLR418C, strain cdc73, hits give low values 0.441 | S. cerevisiae deletion strains, locus YML032C, strain rad52, hits give low values 0.76 | S. cerevisiae deletion strains, locus YMR078C, strain ctf18, hits give low values 0.724 | S. cerevisiae deletion strains, locus YMR205C, strain PFK2, hits give low values 0.813 | S. cerevisiae deletion strains, locus YMR223W, strain ubp8, hits give low values 0.782 | S. cerevisiae deletion strains, locus YNL071W, strain lat1, hits give low values 0.632 | S. cerevisiae deletion strains, locus YNL271C, strain bni1, hits give low values 0.889 | S. cerevisiae deletion strains, locus YNL298W, strain CLA4, hits give low values 0.865 | S. cerevisiae deletion strains, locus YNL307C, strain MCK1, hits give low values 0.185 | S. cerevisiae deletion strains, locus YNR052C, strain pop2, hits give low values 0.733 | S. cerevisiae deletion strains, locus YOL147C, strain pex11, hits give low values 0.527 | S. cerevisiae deletion strains, locus YOR144C, strain elg1, hits give low values 0.852 | S. cerevisiae deletion strains, locus YOR184W, strain ser1, hits give low values 0.284 | S. cerevisiae deletion strains, locus YOR270C, strain vph1, hits give low values 0.704 | S. cerevisiae deletion strains, locus YOR316C, strain cot1, hits give low values 0.884 | S. cerevisiae deletion strains, locus YPL051W, strain arl3, hits give low values 0.903 | S. cerevisiae deletion strains, locus YPL078C, strain atp4, hits give low values 0.874 | S. cerevisiae deletion strains, locus YPR119W, strain clb2, hits give low values 0.919 | S. cerevisiae deletion strains, locus YPR163C, strain tif3, hits give low values 0.527 | S. cerevisiae deletion strains, strain wtn01, hits give low values 0.789
